A short description of assay [1]: Viability qHTS for spleen associated tyrosine kinase inhibitor (SYKi) naive MV4-11 cells (AID 1963823). Note: nearly all actives have a fitted effect of over 40% in size. The procedure, abridged:
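qHTS, SYK inhibitor-naive MV4-11; 500 cells/well; 72 hr compound exposure, 37 C; CellTiter-Glo added, 10 min RT; luminescence read.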

Assay [2] in a line: Viability qHTS for spleen associated tyrosine kinase inhibitor (SYKi) drug resistant MV4-11 cells (AID 1963824). Note: nearly all actives have a fitted effect of over 35% in size. The procedure, abridged: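 SYK-inhibitor-resistant MV4-11 AML cells were seeded at 500 per well onto compound and cultured 72 hours (37 °C, 5% CO2). CellTiter-Glo was then added, and after 10 min at room temperature, luminescence gave viability.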

Structures are written as SMILES. Records with an inconclusive call do not appear. Values without a mark were called inactive. The source made the active and inactive calls. Calls come from the whole dose curve; as a rule, active = well fitted cell-killing curve with a large enough effect; inconclusive = small, poorly fitted or top-dose-only effect, or effect the other way; inactive = no such curve, though single readings can be large or run the other way.
Potency is the fitted concentration of half-maximal effect.

`O=C(Nc1cccc(Nc2nccc(Nc3cccc(C(F)(F)F)c3)n2)c1)C1CC1`: the Potency in assay [1] and in assay [2] was 1.84 µM (active) each time.

For `CC(C)CC1NC(=O)C2CC3(O)c4ccccc4NC3N2C1=O` (configuration not stated), the Potency entry in assay [1] and in assay [2] was “inactive” throughout.

For `CCCCC/C=C\C/C=C\CCCCCCCC(=O)NC(C)c1ccccc1` (configuration not stated), the results for the Potency in assay [1] and in assay [2] were 11.9 µM (active) and 7.5 µM (active), respectively.

On to `COC(=O)C1=COC(OC2OC(CO)C(O)C(O)C2O)C2C(C)C(OC(C)=O)C(OC(=O)c3ccccc3)C12` (configuration not stated), for which the Potency result in assay [1] and in assay [2] was “inactive” in each case.

For `COC(=O)C1=CO[C@@H](O[C@@H]2O[C@H](CO)[C@@H](O)[C@H](O)[C@H]2O)[C@@H]2[C@@](C)(O)[C@@H](OC(=O)/C=C/c3ccc(O)cc3)C[C@]12O`, the Potency entry in assay [1] and in assay [2] was “inactive” throughout.

For the compound `C=C1CC[C@H]2[C@@](C)(CCC(O)[C@@]2(C)CO)[C@@H]1/C=C/C(=C\C(=O)O)C(=O)O` (some centres not stated), the Potency entry in assay [1] and in assay [2] was “inactive” in each case.

As to `Cc1ccc(NS(=O)(=O)c2ccc3c(c2)CCC(=O)N3)cc1C`, the Potency is 11.6 µM (active) in assay [1] and 9.2 µM (active) in assay [2].

Turning to `C=C1C2CCC3CC2(CC(O)C2(O)C1CC(OC1OC(CO)C(O)C(O)C1O)C2(C)C)CC3(C)O` (configuration not stated), the Potency result in assay [1] and in assay [2] was “inactive” in each case.

Turning to `CCN1CCN(C(=O)N[C@@H](C(=O)N[C@@H]2C(=O)N3[C@@H]2SC(C)(C)[C@@H]3C(=O)O)c2ccccc2)C(=O)C1=O`, the Potency result in assay [1] and in assay [2] was “inactive” throughout.

For the compound `COC1CC(OC2CCC3(C)C(=CCC4C3C(OC(C)=O)C(OC(=O)/C=C/c3ccccc3)C3(C)C(C(C)O)CCC43O)C2)OC(C)C1OC1CC(OC)C(OC2OC(C)C(OC3OC(CO)C(O)C(O)C3O)C(OC)C2O)C(C)O1` (configuration not stated), the viability (% of control) in assay [1] was 69.8% [at 9.25 µM]. The viability, % of control in assay [2] was 71.5% [at 9.25 µM].

On to `C=C1CC[C@@H](O)[C@]2(C)C[C@H]3OC(=O)C(=C)[C@H]3CC12` (some centres not stated), for which the Potency was 14.6 µM (active) in assay [1] and 6.51 µM (active) in assay [2].

As to `O=C1NC(c2cccc([N+](=O)[O-])c2)=CCN1c1ccccc1O`, the Potency entry in assay [1] and in assay [2] was “inactive” in each case.

Regarding `C=C[C@@](C)(O)CC/C=C(\C)C(=O)O[C@@H]1[C@@H]2O[C@]2(C)[C@H]2[C@H](O[C@@H]3O[C@H](CO)[C@@H](O)[C@H](O)[C@H]3O)OC=C[C@@]12O`, the Potency result in assay [1] and in assay [2] was “inactive” each time.

Regarding `CCN1CCN(Cc2ccc(C(=O)Nc3ccc(C)c(Oc4ccc5c(c4)CC(=O)N5)c3)cc2C(F)(F)F)CC1`, the Potency in assay [1] is 5.8 µM (active); in assay [2], 8.2 µM (active).

As for `C=C1C(=O)OC2/C=C(\COC(C)=O)CC/C=C(\C=O)CC(OC(=O)CC(C)C)C12` (configuration not stated), the Potency in assay [1] is 1.26 µM (active); in assay [2] it was 1.12 µM (active).

Take `C=C1C(=O)O[C@H]2CC(=C)[C@H]3CC[C@@](C)(O)[C@@H]3CC12` (some centres not stated): the Potency in assay [1] was 6.51 µM (active); in assay [2], 4.11 µM (active).

For the compound `c1ccc(-c2cnn3cc(-c4ccc(OCCN5CCOCC5)cc4)cnc23)cc1`, the Potency in assay [1] was 0.0184 µM (active); in assay [2], 0.058 µM (active).

Turning to `O=C(O)Cc1cn([C@@H]2O[C@H](CO)[C@@H](O)[C@H](O)[C@H]2O[C@@H]2O[C@H](CO)[C@@H](O)[C@H](O)[C@H]2O)c2ccccc12`, the Potency result in assay [1] and in assay [2] was “inactive” in each case.

With `OCC1OC(Oc2cc(O)c3c(c2)OC(c2ccc(O)cc2)C(O)C3)C(O)C1O` (configuration not stated), the Potency entry in assay [1] and in assay [2] was “inactive” in each case.

For the compound `CC1(C)CCC2(C(=O)O)C(O)CC3(C)C(=CCC4C5(C)CCC(OC6OC(CO)C(O)C(O)C6OC6OC(CO)C(O)C(O)C6OC6OCC(O)(CO)C6O)C(C)(C)C5CCC43C)C2C1` (configuration not stated), the viability (% of control) in assay [1] is 68.6% [at 9.25 µM]. Also, in assay [2], the viability, % of control is 84.8% [at 9.25 µM].

`CC(C)CC1NC(=O)C(C(C)c2ccccc2)NC(=O)C(C(C)C)NC(=O)C(C)NC(=O)CCCNC(=O)C(Cc2c[nH]c3ccccc23)NC(=O)C(C)NC1=O` (configuration not stated): the Potency entry in assay [1] and in assay [2] was “inactive” throughout.

With `C=C1C(=O)OC2/C=C(\CO)CC/C=C(\C=O)C(O)C(OC(=O)C(C)CC)C12` (configuration not stated), the Potency in assay [1] was 2.02 µM (active); in assay [2] it was 2.86 µM (active).

With `CCOC(=O)Nc1cc(-c2ccc(C)c(NS(C)(=O)=O)c2)nn2c(C)nnc12`, the Potency in assay [1] and in assay [2] was 0.651 µM (active) in each case.

Consider `O=C(Nc1ccc(-c2ccc(Cl)c(Cl)c2)cc1)C1=C(O)c2ccccc2S(=O)(=O)N1`, for which the results for the Potency in assay [1] and in assay [2] were 20.6 µM (active) and 23.1 µM (active), respectively.

As to `C[C@@H]1O[C@@H](OC[C@H]2O[C@@H](OC(CCCCc3ccc(O)cc3)CCc3ccc(O)cc3)[C@H](O)[C@@H](O)[C@@H]2O)[C@H](O)[C@H](O)[C@H]1O` (some centres not stated), the Potency result in assay [1] and in assay [2] was “inactive” throughout.

Regarding `CC/C=C\CC1C(=O)CCC1CC(=O)OC` (configuration not stated), the Potency entry in assay [1] and in assay [2] was “inactive” each time.

The values are drawn from PubChem BioAssay (NCATS).
